Assay results as given in PubChem BioAssay (NCATS).
Inconclusive results are not listed. Activity calls are given as the source filed them. Calls follow the shape of the dose curve; as a rule, active = well fitted curve in the direction sought with a large enough effect; inconclusive = small, poorly fitted or top-dose-only effect, or another doubt; inactive = no such curve, though single readings can be large or run the other way.

experiment: qHTS for inhibitors of Wild type Zika virus screened against the NCATS CANVASS Library (AID 1347396); conditions: Vero cells, Zika virus CPE, CellTiter-Glo, 72 h; series mostly up to 45.9 µM; activity change, negative = antiviral: at the top concentration;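 also: ATP luminescence of surviving cells so rescue from viral cell killing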
From the text: Natural products and their derivatives continue to be wellsprings of nascent therapeutic potential. However, many laboratories have limited resources for biological evaluation, leaving their previously isolated or synthesized compounds largely or completely untested. To address this issue, the Canvass library of natural products was assembled (https://tripod.nih.gov/canvass), in collaboration with academic and industry researchers, for quantitative high-throughput screening (qHTS) across a diverse set of cell-based and biochemical assays. The pure (>85% purity by liquid chromatography/mass spectrometry [LC/MS]) Canvass library of 346 natural products were submitted by 45 academic laboratories and companies around the world. We collected pure natural products to circumvent deconvolution and structure elucidation due to time and resource limitations. The library was formatted into 1536-well plates and evaluated in 50 qHTS (in an 11-pnt concentration series) bioassays with broad scope of disease-relevant mechanisms. The resulting data set from 50 different assays was then systematically analyzed to identify overall trends and specific natural products with interesting biological activities. Reported herein are the results of each individual qHTS and their corresponding assay protocol. Vero cells were infected with wild type Zika virus and at 72 hours post-infection viral cytotoxicity was assayed using CellTiter Glo. National Center for Advancing Translational Sciences (NCATS), Rockville, MD National Institute of Health (NIH), Bethesda, Maryland
Zika virus infection assay protocol: 1. In a white-solid bottom 1536-well tissue culture plate (Corning 7494), 3 uL of Vero 766 cells derived (African Green Monkey) were dispensed using a Multidrop Combi (Thermo Fisher Scientific) at a final concentration of 1000 cells / well. 2. The assay plates were incubated overnight at 37C, 5% CO2, 95% humidity to acclimate and attach. 3. […] of compounds (in DMSO; columns 5-48) were pin transferred into the assay plates using the Kalypsis pin tool (Wako USA) equipped with a 1536-well pin heads. This yields a final concentration range of 0.001 - 77 uM. 4. In a biosafety cabinet, the desired MOI Zika virus was calculated and 2 uL of 2.5x Zika virus was dispensed into columns 1, 2 and 5 - 48 using the Multidrop Combi dispenser. Two microliters of media + vehicle was dispensed into columns 3 and 4 as positive controls (no infection, 100% inhibition). The assay plates were sealed with breathable film. 5. The assay plates were incubated for 72 hours at 37C, 5% CO2, 95% humidity. 6. In a biosafety cabinet, the seals were removed by Xpeel Automated Plate Seal Remover (Brooks Life Sciences) and 2.5 uL of CellTiter Glo reagent (Promega) was dispensed into the wells (columns 1 - 48, rows 1 - 32). 7. Luminescence signal was obtained via the ViewLux plate reader (Perkin Elmer) using the clear emission filter and 1x binning, 2 seconds exposure settings.
% is scaled to controls: 0 for no effect and ±100 for the full control effect.

| SMILES | activity change, negative = antiviral |
| --- | --- |
| C=C[C@@](C)(O)CC[C@@H]1[C@@]2(C)CCCC(C)(C)[C@@H]2CC[C@@]1(C)O | -3.04% (inactive) |
| COc1c(O)cc2c(c1O)C(=O)c1c(coc1C)C2=O | 11.7% (inactive) |
| CCC(=O)N[C@@H](C[C@H](C)C(Cl)(Cl)Cl)C(=O)N1C(=O)C=C(OC)[C@@H]1CC(C)C | -3.72% (inactive) |
| C/C=C(/CO)C(=O)O[C@@H]1[C@H](O)[C@@H](C(=O)OC)O[C@@H]2C[C@H]3OC(n4cnc5c(N)ncnc54)[C@H](OC)[C@H]3O[C@@]12O (stereo not given in full) | -6.55% (inactive) |
| Cc1cc(C)c(O)c(C(=O)CC2CC(=O)NC(=O)C2)c1 | 27.4% (inactive) |
| CO[C@@H](C[C@@H](C)[C@@H](O)/C=C/C=C/CNC(=O)C(C)(C)[C@H](O)\C(C)=C/C=C\C=C\Cc1cnco1)[C@]1(O)[C@@H](C)C(=O)N(C)[C@@]12COC2=O | -5.92% (inactive) |
| CC(CCC[C@]1(C)C(=O)C=C[C@@]23C[C@]4(C)O[C@@H](C[C@@H]4[C@H]2O)C31)C(=O)O (stereo not given in full) | 6.87% (inactive) |
| COc1cc(C2C3=C(Cc4cc5c(cc42)OCO5)C(=O)OC3)cc(OC)c1OC (stereo not given) | -18.6% (inactive) |
| COc1cc(C2OCC3C(c4ccc(O)c(OC)c4)OCC23)ccc1O (stereo not given) | -5.5% [at 9.14 µM] (inactive) |
| COC(=O)[C@]1([C@H]2CCC(=O)O2)CC(=O)c2c(O)cc(C)cc2O1 | 0.681% (inactive) |
| COc1cc2c(c(O)c1O)C(=O)c1c(coc1C)C2=O | 3.56% (inactive) |
| CO[C@H]1[C@@H](OC(=O)/C(C)=C\[C@@H]2O[C@@H]2[C@H]2O[C@H]2C)[C@H](O)[C@H](OCC23C[C@@H]4[C@H](C)CC[C@H]4C4(C=O)CC2C=C(C(C)C)C34C(=O)O)O[C@@H]1C (stereo not given in full) | 6.13% (inactive) |
| O=Cc1ccc2n1C[C@]1(C[C@H](O)[C@@H](CO)O1)OC2 | 7.45% (inactive) |
| COc1ccc2[nH]c3c(c2c1)CCN1C[C@H]2C[C@@H](OC(=O)c4cc(OC)c(OC)c(OC)c4)[C@H](OC)[C@@H](OC)[C@H]2C[C@H]31 | -2.25% (inactive) |
| C=C1C[C@H]2O[C@@H]3[C@@H]4[C@H](CC[C@@](C)(O)[C@@H]42)[C@H](C)COC3(C)[C@@H](OC(=O)CCCCCCC)C[C@H]1O (stereo not given in full) | -13.3% (inactive) |
| C/C=C/c1cc2c(c(=O)o1)C(=O)[C@@H](O)[C@H](C)O2 | -5.6% (inactive) |
| O=c1cc(-c2ccc(O)c(O)c2)oc2cc(O[C@@H]3O[C@H](CO)[C@@H](O)[C@H](O)[C@H]3O)cc(O)c12 | 9.42% (inactive) |
| C=C[C@](Cl)(CBr)CCC=C(C)C | -2.25% (inactive) |
| CN1CC[C@@]2([C@@]34CCN(C)[C@@H]3Nc3ccccc34)c3ccccc3N[C@@H]12 | 3.14% (inactive) |
| CC[C@H]1[C@H](C)[C@H](c2cc(OC)c(OC)cc2OC)[C@@H](C)[C@H](c2cc(OC)c(OC)cc2OC)[C@@]12C=C(OC)C(=O)C=C2OC | 21.7% (inactive) |

| SMILES | activity change, negative = antiviral |
| --- | --- |
| COc1ccc(-c2oc3cc(OC)cc(OC)c3c(=O)c2O)cc1 | -4.81% (inactive) |
| O=C(OC[C@H]1O[C@@H](OC(=O)c2cc(O)c(O)c(O)c2)[C@H](OC(=O)c2cc(O)c(O)c(O)c2)[C@@H](OC(=O)c2cc(O)c(O)c(O)c2)[C@@H]1OC(=O)c1cc(O)c(O)c(O)c1)c1cc(O)c(O)c(O)c1 | 17.6% (inactive) |
| C[C@@]1(CCC(=O)Nc2c(O)ccc(C(=O)O)c2O)C(=O)C=C[C@]23C[C@H]4C[C@H](O[C@@]4(C)C2)C31 (stereo not given in full) | -1.52% (inactive) |
| CCC(=O)N[C@@H](C[C@H](C)C(Cl)(Cl)Cl)C(=O)N1C(=O)C=C(OC)[C@@H]1C[C@H](C)CCl | 18.9% (inactive) |
| C[C@H]1C=C[C@H]2CCCC[C@@H]2[C@H]1C(=O)[C@H]1CC2=C(C(=O)O)CCN2C1=O | -16.8% (inactive) |
| COC(=O)[C@@]12Oc3cccc(O)c3C(O)=C1C(=O)C[C@H](C)[C@H]2O | 1.67% [at 91 µM] (inactive) |
| C/C1=C/[C@@H](C)[C@H](O)C/C=C/CC/C=C/C(=O)O[C@@H]1[C@H](C)C(=O)CCCC1CC(=O)NC(=O)C1 | -2.88% (inactive) |
| C=C[C@]1(C)CC[C@@H]([C@H](C)C(=O)CC=C(C)C)O1 | 4.61% (inactive) |
| C/C(=C\[C@H](C)C(=O)C[C@H](O)CC1CC(=O)NC(=O)C1)[C@@H]1OC(=O)CCCC/C=C/C[C@@H](O)[C@@H]1C | 41.2% (inactive) |
| C[C@@H]1CC[C@]2(C(=O)O)CC[C@]3(C)C(=C2[C@H]1C)CC[C@@H]1[C@@]2(C)CC[C@H](O)C(C)(C)[C@@H]2CC[C@]13C | -27.2% (inactive) |
| CC(=O)O[C@H]1c2ccccc2-c2c3c(cc4c2[C@@H]1N(C(C)=O)CC4)OCO3 | -26% (inactive) |
| CC1=C2CC[C@]3(C)[C@H](CC=C4[C@@H]5CC(C)(C)CC[C@@H]5C(=O)[C@H](O)[C@]43C)[C@@]2(C)C=C(O)C1=O | 25.3% (inactive) |
| O=C1CC(c2ccc(O)cc2)Oc2cc(O)cc(O)c21 (stereo not given) | -1.77% (inactive) |
| O=C1OC(CCO)c2cccc(O)c21 (stereo not given) | 8.75% (inactive) |
| COC1C(C)OC(OCC23C[C@@H]4[C@H](C)CC[C@H]4C4(C=O)CC2C=C(C(C)C)C34C(=O)O)[C@@H](O)[C@H]1O (stereo not given in full) | 2.46% (inactive) |
| C=C[C@]1(C)CC[C@@H]([C@H](C)C(=O)/C=C/C(C)(C)O)O1 | 11.8% (inactive) |
| CC(C)=CCCC(C)(O)[C@H]1CC=C(C)C(O)C1 (stereo not given in full) | 4.32% (inactive) |
| COc1ccc([C@@H]2c3cc4c(cc3C(=O)C(C)C2C)OCO4)cc1OC (stereo not given in full) | 18.8% (inactive) |
| C/C=C/C1C=CC2CC(C)CC(C)C2C1C(=O)CC(=O)NC(CO)C/C=C/CCCCC (stereo not given) | -12.1% (inactive) |
| O=c1cc(-c2ccc(O)cc2)oc2cc(O)c([C@@H]3OC(CO)[C@H](O)[C@@H](O)[C@H]3O)c(O)c12 (stereo not given in full) | -6.18% (inactive) |
